PubChem BioAssay
Records with an inconclusive call do not appear. The source made the active and inactive calls.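 Rule for the calls, unless noted: active = viability at or below 30% in both replicate assays; inconclusive = viability at or below 30% in just one of the two assays; inactive = the rest.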

What was measured:
[1] = reducers of endogenous Her2 protein level, primary screen, SKBR3 breast tumor cells, AlphaScreen, ATP viability (AID 461;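 active = Her2 level under about 52% in both replicate screens, with viability over 70% of control, limit read from the data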;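 for Her2 level: lower value means less Her2 protein in the cells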;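 for viability: percent of carrier control wells set as 100% viability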); details: 18-24 h, measured here: SKBR3 viability, ATP luminescence, at 10 µM
[2] = target: Receptor tyrosine-protein kinase erbB-2 (Homo sapiens) (UniProt P04626); assay: as above; details: 18-24 h, at 10 µM, stronger effect = lower value
Receptor tyrosine-protein kinase erbB-2 (Homo sapiens), sequence (P04626 whole entry, looked up): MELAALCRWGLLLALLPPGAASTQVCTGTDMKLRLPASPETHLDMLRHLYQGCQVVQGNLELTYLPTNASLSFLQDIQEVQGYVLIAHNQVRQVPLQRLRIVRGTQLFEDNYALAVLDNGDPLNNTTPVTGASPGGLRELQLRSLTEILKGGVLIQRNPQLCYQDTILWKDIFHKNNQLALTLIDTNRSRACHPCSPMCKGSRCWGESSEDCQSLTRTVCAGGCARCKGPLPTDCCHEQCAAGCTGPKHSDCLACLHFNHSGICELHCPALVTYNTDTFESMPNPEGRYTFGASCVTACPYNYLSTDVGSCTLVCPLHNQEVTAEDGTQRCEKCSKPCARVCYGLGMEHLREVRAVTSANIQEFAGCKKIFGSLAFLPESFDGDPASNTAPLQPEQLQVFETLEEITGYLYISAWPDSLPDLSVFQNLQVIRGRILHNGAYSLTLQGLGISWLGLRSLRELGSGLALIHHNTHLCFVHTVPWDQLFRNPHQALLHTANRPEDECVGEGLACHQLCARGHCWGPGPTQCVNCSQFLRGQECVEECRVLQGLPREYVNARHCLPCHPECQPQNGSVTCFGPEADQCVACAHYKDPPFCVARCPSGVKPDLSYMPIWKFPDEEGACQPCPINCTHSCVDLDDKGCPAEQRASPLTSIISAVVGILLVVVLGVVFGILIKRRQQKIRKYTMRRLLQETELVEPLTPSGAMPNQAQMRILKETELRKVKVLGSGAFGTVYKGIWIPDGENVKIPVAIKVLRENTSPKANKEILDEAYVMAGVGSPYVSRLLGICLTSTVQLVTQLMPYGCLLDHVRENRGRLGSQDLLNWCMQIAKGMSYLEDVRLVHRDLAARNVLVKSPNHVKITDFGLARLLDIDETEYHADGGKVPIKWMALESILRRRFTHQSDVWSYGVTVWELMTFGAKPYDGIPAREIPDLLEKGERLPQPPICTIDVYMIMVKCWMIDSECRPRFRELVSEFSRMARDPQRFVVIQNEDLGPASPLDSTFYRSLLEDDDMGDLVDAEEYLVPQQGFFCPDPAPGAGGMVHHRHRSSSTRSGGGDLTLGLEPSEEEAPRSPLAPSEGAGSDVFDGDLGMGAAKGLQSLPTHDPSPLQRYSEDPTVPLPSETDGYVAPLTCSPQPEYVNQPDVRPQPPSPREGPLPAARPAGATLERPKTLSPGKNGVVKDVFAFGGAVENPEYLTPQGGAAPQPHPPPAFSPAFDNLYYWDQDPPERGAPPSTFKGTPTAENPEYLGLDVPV

[3] = SK-BR-3 cell growth inhibitors, pilot screen, 24 h, human (AID 572;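 active = viability at or below 10% of carrier control in both of two separate runs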;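 note: compound exposure lasted between 18 and 24 h rather than exactly 24 h; 100% = carrier-treated control wells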); details: SK-BR-3 viability, CellTiter-Glo luminescence, at 10 µM, stronger effect = lower value
[4] = HUVEC growth inhibition – cell-based, human, primary screen (AID 575); details: HUVEC proliferation, CellTiter-Glo luminescence, 72 h; at 10 µM; stronger effect = lower value;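 note: 100% = median of untreated cell wells with 0.1% DMSO on each plate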
[5] = growth inhibitors of H69AR lung tumor, primary screen, human, duplicate replicates (AID 580;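 active = viability at or under a set limit in both replicates, limit being median viability minus 3 SD, cut at about 48% in these data, passing the limit was not always enough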;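 note: 100% = mean luminescence of untreated wells and 0% = no signal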); details: H69AR lung tumor cells viability, ATP luminescence, 72 h; at 10 µM; stronger effect = lower value
[6] = reversal of MRP1-mediated doxorubicin resistance, pilot screen, H69AR cells, doxorubicin co-treatment (AID 601;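 active = viability loss from added drug above about 55%, and viability with drug at most 40%, in both replicates, limit read from the data, passing the limit was not always enough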); details: CellTiter-Glo, 72 h, at 10 µM; for differential viability (reversal): stronger effect = higher value
[7] = 384-well plate pilot, post-Golgi transport modulator project, inhibition of yeast transport mutant growth (AID 636; in the data active = inhibition above about 31%); details: absorbance 615 nm, about 18 h, stronger effect = higher value
[8] = growth suppression of yeast trafficking mutant, preliminary HTS, modulators of trafficking downstream of Golgi apparatus project, 1536-format plate, OD 615 nm (AID 637; in the data active = inhibition above about 30%); details: yeast transport mutant growth, absorbance 615 nm, 18 h; stronger effect = higher value
[9] = OD615 S. cerevisiae growth inhibition, permissive medium, pilot counter-assay, permissive growth control for S. cerevisiae lifespan shortening project (AID 705;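 active = growth inhibition above 25% in both replicates, a cutoff set 3 SD above the mean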); details: OD615, 24 h, at 10 µM, stronger effect = higher value
[10] = Restrictive medium S. cerevisiae growth inhibition, OD615, pilot screen of yeast lifespan reduction project, restrictive growth control (AID 706;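 active = growth inhibition above a set limit, 3 SD over mean compound inhibition, in both replicates, cut at about 43% in these data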;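 note: modified DeaD lifespan yeast strain shifted to restrictive glucose medium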); details: OD615, 48 h, at 10 µM, stronger effect = higher value
[11] = viability gain of MRP-1-high H69AR cells under doxorubicin, pilot screen, MRP-1 activator project, CellTiter-Glo, duplicate (AID 807;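 active = viability increase at or above a cutoff of the median across tested compounds plus 3 SD, cut at about 8.5% in these data, passing the limit was not always enough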;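 note: compound pretreatment 18-22 h then 72 h combined with doxorubicin; 0% = doxorubicin alone and 100% = vehicle without doxorubicin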); details: H69AR viability with doxorubicin, CellTiter-Glo luminescence; at 10 µM; stronger effect = higher value
[12] = growth suppression of beta-catenin knockout HCT116, pilot screen, human colon tumor cells (AID 823;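 active = cell viability at or below a set limit in both duplicate runs, the limit being the all-compound median minus 4 SD, cut at about 23% in these data, passing the limit was not always enough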;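 note: 0% = wells killed by 20 µM Hyamine and 100% = untreated DMSO cell wells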); details: CellTiter-Glo, 60 h, at 10 µM, stronger effect = lower value
[13] = growth suppression of PTEN-deleted HCT116, pilot screen, cell-based, HCT116 clonal line, CellTiter-Glo (AID 824;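 active = viability at or below 27.92% in each of two runs, the all-compound median minus 4 SD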;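 note: 0% = 20 µM Hyamine control and 100% = vehicle cell control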); details: 60 h, at 10 µM, stronger effect = lower value
[14] = inhibitors of the yeast RAM network, pilot screen, dse1pr::URA3 reporter, 5-FOA selection (AID 869;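 active = inhibition over a set limit, the all-compound mean plus 3 SD, in both replicate runs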;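 note: 0% = DMSO wells with no growth and 100% = 10 µM 1-NA-PP1 with full growth; RAM network block rescues cells from 5-FOA so hits raise OD615 growth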); details: S. cerevisiae dse1pr::URA3 5-FOA growth, OD615, 2 d; at 10 µM; stronger effect = higher value; strain carries analog-sensitive mutant Cbk1 kinase
[15] = RAM signaling pathway blockade in yeast – S. cerevisiae, Pdr1DBD-CYC8 efflux-inhibited sensitized strain, primary screen (AID 1298;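 active = RAM network inhibition above 8.4% in each of two replicates, 3 SD over the compound average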;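 note: 0% = DMSO untreated cells without growth and 100% = 10 µM 1-NA-PP1 full growth; higher means more yeast growth rescued from 5-FOA killing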); details: S. cerevisiae cbk1-as DSE1-URA3 strain, 5-FOA growth OD615, 2 d; at 50 µM; stronger effect = higher value
[16] = H69AR cells + 2 uM doxorubicin, measured here: viability with 2 uM doxorubicin, stronger effect = lower value
[17] = H69AR cells, compound alone cytotoxicity

COC(=O)Cn1ncc2c(C)n(Cc3ccccc3)c(C)c2c1=O
viability [1]: 122%
Her2 level [2]: 112% (inactive)
viability [3]: 122% (inactive)
viability [4]: 107% (inactive)
viability [5]: 96% (inactive)
differential viability (reversal) ([6]; H69AR cells + 2 uM doxorubicin): 7.04% (inactive)
viability [6, 16]: 88.9%
viability [6, 17]: 96%
inhibition [7]: -3.73% (inactive)
inhibition [8]: 2% (inactive)
growth inhibition [9]: -7.07% (inactive)
growth inhibition [10]: -6.09% (inactive)
viability increase [11]: 2.78% (inactive)
viability [12]: 100% (inactive)
viability [13]: 96.7% (inactive)
inhibition [14]: 0.365% (inactive)
RAM network inhibition [15]: 2.88% (inactive)

Cc1ccc(C)n1-n1c(C)nc2sc(-c3ccccc3)cc2c1=O
viability [1]: 89%
Her2 level [2]: 106% (inactive)
viability [3]: 89% (inactive)
viability [4]: 80.3% (inactive)
viability [5]: 81.9% (inactive)
differential viability (reversal) ([6]; H69AR cells + 2 uM doxorubicin): -8.97% (inactive)
viability [6, 16]: 90.8%
viability [6, 17]: 81.9%
inhibition [7]: -0.38% (inactive)
inhibition [8]: 2.67% (inactive)
growth inhibition [9]: -3.25% (inactive)
growth inhibition [10]: -27.4% (inactive)
viability increase [11]: 1.12% (inactive)
viability [12]: 54.6% (inactive)
viability [13]: 61% (inactive)
inhibition [14]: 0.52% (inactive)
RAM network inhibition [15]: 9.68% (inactive)

N#Cc1nc(COc2ccccc2Cl)oc1N1CCCCCC1
viability [1]: 96.5%
Her2 level [2]: 104% (inactive)
viability [3]: 96.5% (inactive)
viability [4]: 79.6% (inactive)
viability [5]: 93.1% (inactive)
differential viability (reversal) ([6]; H69AR cells + 2 uM doxorubicin): -3.75% (inactive)
viability [6, 16]: 96.9%
viability [6, 17]: 93.1%
inhibition [7]: -3.6% (inactive)
inhibition [8]: -3.17% (inactive)
growth inhibition [9]: 7.94% (inactive)
growth inhibition [10]: 6.52% (inactive)
viability increase [11]: 2.96% (inactive)
viability [12]: 98.7% (inactive)
viability [13]: 87.5% (inactive)
inhibition [14]: 2.3% (inactive)
RAM network inhibition [15]: 5.67% (inactive)

CCOc1ccccc1NC(=O)CSc1nnc(Cc2cccn2C)n1-c1ccc(F)cc1
viability [1]: 92.5%
Her2 level [2]: 78.5% (inactive)
viability [3]: 92.5% (inactive)
viability [4]: 97.4% (inactive)
viability [5]: 79.9% (inactive)
differential viability (reversal) ([6]; H69AR cells + 2 uM doxorubicin): 1.24% (inactive)
viability [6, 16]: 78.6%
viability [6, 17]: 79.9%
inhibition [7]: -1.28% (inactive)
inhibition [8]: -1.17% (inactive)
growth inhibition [9]: 5.28% (inactive)
growth inhibition [10]: 7.75% (inactive)
viability increase [11]: -5.25% (inactive)
viability [12]: 75.5% (inactive)
viability [13]: 78.2% (inactive)
inhibition [14]: 1.11% (inactive)
RAM network inhibition [15]: 4.07% (inactive)

Cc1ccc2c(c1)-c1c(cnn1CC(=O)NC(C)CCc1ccco1)CO2 (stereo not given)
viability [1]: 85.5%
Her2 level [2]: 87% (inactive)
viability [3]: 85.5% (inactive)
viability [4]: 91.5% (inactive)
viability [5]: 85.9% (inactive)
differential viability (reversal) ([6]; H69AR cells + 2 uM doxorubicin): -5.22% (inactive)
viability [6, 16]: 91.1%
viability [6, 17]: 85.9%
inhibition [7]: -4.36% (inactive)
inhibition [8]: 0.83% (inactive)
growth inhibition [9]: -10.4% (inactive)
growth inhibition [10]: -5.76% (inactive)
viability increase [11]: -3.78% (inactive)
viability [12]: 88.8% (inactive)
viability [13]: 87% (inactive)
inhibition [14]: 2.04% (inactive)
RAM network inhibition [15]: 7.88% (inactive)

CCCNC(=O)C1CC(=O)N(c2ccc(OCC(=O)Nc3cc(C)cc(C)c3)cc2)C1 (stereo not given)
viability [1]: 112%
Her2 level [2]: 122% (inactive)
viability [3]: 112% (inactive)
viability [4]: 80.5% (inactive)
viability [5]: 95.6% (inactive)
differential viability (reversal) ([6]; H69AR cells + 2 uM doxorubicin): 4.41% (inactive)
viability [6, 16]: 91.2%
viability [6, 17]: 95.6%
inhibition [7]: -0.53% (inactive)
inhibition [8]: -4.33% (inactive)
growth inhibition [9]: -14.5% (inactive)
growth inhibition [10]: -25.6% (inactive)
viability increase [11]: -4.47% (inactive)
viability [12]: 92% (inactive)
viability [13]: 90.4% (inactive)
inhibition [14]: 2.06% (inactive)
RAM network inhibition [15]: 4.16% (inactive)

CCN1CCN(C(=O)c2oc(=O)c3ccccc3c2-c2ccc(C)cc2)CC1
viability [1]: 96%
Her2 level [2]: 102% (inactive)
viability [3]: 96% (inactive)
viability [4]: 98.6% (inactive)
viability [5]: 96.4% (inactive)
differential viability (reversal) ([6]; H69AR cells + 2 uM doxorubicin): -4.83% (inactive)
viability [6, 16]: 101%
viability [6, 17]: 96.4%
inhibition [7]: -3.07% (inactive)
inhibition [8]: 5.9% (inactive)
growth inhibition [9]: -1.38% (inactive)
growth inhibition [10]: -6.39% (inactive)
viability increase [11]: -3.04% (inactive)
viability [12]: 91.9% (inactive)
viability [13]: 90.5% (inactive)
inhibition [14]: 2.07% (inactive)
RAM network inhibition [15]: 1.85% (inactive)

CCN1CCN(C(=O)C2CC(c3ccc(F)cc3)=NO2)CC1 (stereo not given)
viability [1]: 91.5%
Her2 level [2]: 105% (inactive)
viability [3]: 91.5% (inactive)
viability [4]: 103% (inactive)
viability [5]: 99.1% (inactive)
differential viability (reversal) ([6]; H69AR cells + 2 uM doxorubicin): 24.1% (inactive)
viability [6, 16]: 75.1%
viability [6, 17]: 99.1%
inhibition [7]: -4.1% (inactive)
inhibition [8]: -6.67% (inactive)
growth inhibition [9]: -3.54% (inactive)
growth inhibition [10]: 3.61% (inactive)
viability increase [11]: 0.82% (inactive)
viability [12]: 95.2% (inactive)
viability [13]: 102% (inactive)
inhibition [14]: 0.095% (inactive)
RAM network inhibition [15]: 2.03% (inactive)

CCOC(=O)c1ccccc1NC(=O)c1ccc2c(=O)n3c(nc2c1)CCCCC3
viability [1]: 87.5%
Her2 level [2]: 84.5% (inactive)
viability [3]: 87.5% (inactive)
viability [4]: 84.9% (inactive)
viability [5]: 84.4% (inactive)
differential viability (reversal) ([6]; H69AR cells + 2 uM doxorubicin): -9.15% (inactive)
viability [6, 16]: 93.5%
viability [6, 17]: 84.4%
inhibition [7]: -4.53% (inactive)
inhibition [8]: 0.67% (inactive)
growth inhibition [9]: -5.51% (inactive)
growth inhibition [10]: -0.78% (inactive)
viability increase [11]: -1.73% (inactive)
viability [12]: 82.5% (inactive)
viability [13]: 81.2% (inactive)
inhibition [14]: 1.7% (inactive)
RAM network inhibition [15]: 18.8% (active)

CSc1cccc(NS(=O)(=O)c2ccccc2)c1
viability [1]: 78.5%
Her2 level [2]: 88% (inactive)
viability [3]: 78.5% (inactive)
viability [4]: 107% (inactive)
viability [5]: 88.7% (inactive)
differential viability (reversal) ([6]; H69AR cells + 2 uM doxorubicin): 1.02% (inactive)
viability [6, 16]: 87.7%
viability [6, 17]: 88.7%
inhibition [7]: -0.9% (inactive)
inhibition [8]: -5.33% (inactive)
growth inhibition [9]: -0.535% (inactive)
growth inhibition [10]: 3.39% (inactive)
viability increase [11]: 0.44% (inactive)
viability [12]: 92.1% (inactive)
viability [13]: 95% (inactive)
inhibition [14]: 0.96% (inactive)
RAM network inhibition [15]: 0.21% (inactive)
